Results filed as inconclusive are left out. Active and inactive are the calls of the source. Calls come from the whole dose curve; as a rule, active = well fitted curve in the direction sought with a large enough effect; inconclusive = small, poorly fitted or top-dose-only effect, or another doubt; inactive = no such curve, though single readings can be large; an effect the other way counts as inactive or inconclusive.
Columns and labels:
[1] = Cell Viability - LYMP2-004 (AID 966); details: LYMP2-004 lymphoblastoid cell viability, qHTS; series mostly up to 92.2 µM; note: nearly all actives have a fitted effect of over 65% in size
How it was run: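 qHTS cytotoxicity: human lymphoblastoid line, 24 hr compound treatment, 37 C, complete medium. Viability read as cellular ATP via luciferase luminescence; tetraoctylammonium bromide served as positive control.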

[2] = Cell Viability - LYMP2-005 (AID 967); details: LYMP2-005 lymphoblastoid cell viability; series mostly up to 92.2 µM
How it was run: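 CellTiter-Glo luminescence (cellular ATP) read-out; LYMP2-005 lymphoblastoid cells, 2500/well, 5 h pre-incubation, then 24 h compound exposure at 37 C in complete medium. Tetraoctylammonium bromide positive control; AC50 by standard Hill fit.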

[3] = Cell Viability - LYMP2-009 (AID 968); details: LYMP2-009 lymphoblastoid cell viability; series mostly up to 92.2 µM; note: nearly all actives have a fitted effect of over 55% in size
[4] = Cell Viability - LYMP2-011 (AID 969); details: LYMP2-011 lymphoblastoid cells viability; series mostly up to 92.2 µM; note: nearly all actives have a fitted effect of over 60% in size
How it was run: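 In this qHTS cytotoxicity format, compounds are tested across concentrations on human lymphoblastoid cells in complete medium for 24 hours at 37 C. Viability is taken as cellular ATP measured by luciferase luminescence.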

[5] = Cell Viability - LYMP2-013 (AID 970); details: LYMP2-013 lymphoblastoid cells viability; series mostly up to 92.2 µM; note: nearly all actives have a fitted effect of over 55% in size
How it was run: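 Cytotoxicity is scored as a concentration-dependent drop in intracellular ATP in human lymphoblastoid cells after 24 hr compound exposure at 37 C. ATP is quantified by luciferase luminescence, and AC50 values come from Hill-equation modeling.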

[6] = Cell Viability - LYMP2-015 (AID 971); details: LYMP2-015 lymphoblastoid cell viability; series mostly up to 92.2 µM; note: nearly all actives have a fitted effect of over 55% in size
How it was run: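 Cells are seeded at 2500 per well and incubated 5 hr at 37 C. Compounds are added across a concentration series for 24 hr at 37 C. CellTiter-Glo is added, and luminescence is read after 30 min at room temperature.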

[7] = Cell Viability - LYMP2-017 (AID 972); details: LYMP2-017 lymphoblastoid cell viability; series mostly up to 92.2 µM; note: nearly all actives have a fitted effect of over 55% in size
How it was run: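 Cytotoxicity is scored as a concentration-dependent drop in cellular ATP in a human lymphoblastoid line after 24 hr treatment at 37 C. Values are AC50s from Hill-equation modelling.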

[8] = Cell Viability - LYMP2-019 (AID 973); details: LYMP2-019 lymphoblastoid cell line viability; series mostly up to 92.2 µM; note: nearly all actives have a fitted effect of over 55% in size
How it was run: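 Cytotoxicity is scored as a concentration-dependent drop in cellular ATP after cells (2500/well) receive compound for 24 hr at 37 C. Tetraoctylammonium bromide serves as positive control.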

[9] = Cell Viability - LYMP2-021 (AID 974); details: LYMP2-021 lymphoblastoid cells viability; series mostly up to 92.2 µM
How it was run: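 Loss of cellular ATP, measured with a luciferase-based CellTiter-Glo readout, serves as the toxicity signal in human lymphoblastoid cells treated for 24 hours at 37 C. Potency is reported as AC50 from a standard Hill model.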

[10] = Cell Viability - LYMP2-023 (AID 975); details: LYMP2-023 lymphoblastoid cell viability; series mostly up to 92.2 µM; note: nearly all actives have a fitted effect of over 55% in size
How it was run: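 Steps: seed 2500 human lymphoblastoid cells per well, incubate 5 hr at 37 C, add compound for 24 hr at 37 C, add CellTiter-Glo, hold 30 min at room temperature, read luminescence. AC50 derived by Hill modelling.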

Measured: Potency

CN(C)CCCCl
inactive: all assays above

CCCC=O
inactive: all assays above

C=CC(=O)NC(C)C
inactive: all assays above

NCCCCCCN
inactive: all assays above

CCC1CO1 (centres undefined)
inactive: all assays above

C=C(C)C(=O)OCCCCCCCCCC
inactive: all assays above

CC(C)(c1cc(Br)c(OCC(Br)CBr)c(Br)c1)c1cc(Br)c(OCC(Br)CBr)c(Br)c1 (centres undefined)
inactive: all assays above

c1ccsc1
inactive: all assays above

C(=C/c1ccccc1)/c1ccccc1
inactive: all assays above

Cc1ccc(S(=O)(=O)NC2CCCCC2)cc1
inactive: all assays above

CCCOCC(C)O (centres undefined)
not listed: [7]
inactive: all other assays above

Cc1ccc(C)c(N)c1
inactive: all assays above

Source: PubChem BioAssay (NCATS)
